Results: PubChem BioAssay (NCI)
This is part of a sample that, as a whole, favours compounds with a hit. Of some 79,000 tested, about 15% had one in any assay. Values without a mark were called inactive. Calls of active or inactive are those of the source. Rule as the data show it: active = growth inhibition above about 70%; inactive = the rest.

Key:
[1] = NCI Yeast Anticancer Drug Screen. Data for the rad52 strain (AID 147);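 also: 0% = growth of vehicle-treated control cultures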; conditions: S. cerevisiae rad52 mutant growth inhibition, hits give high values
How it was run: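 Here a repair-compromised yeast strain receives each compound; its growth is then quantified and normalised to vehicle-only controls.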

[2] = NCI Yeast Anticancer Drug Screen. Data for the wt1 strain (AID 149);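 also: 0% = growth of vehicle-treated wt1 cultures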; conditions: S. cerevisiae wt1 strain (SPY 50644) growth inhibition, hits give high values
How it was run: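 wt1 yeast, compound-treated; % growth inhibition vs vehicle control.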

[3] = NCI Yeast Anticancer Drug Screen. Data for the rad50EPP+ strain (AID 151);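 also: 0% = growth of vehicle-treated control cultures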; conditions: S. cerevisiae rad50 mutant strain, hits give high values
How it was run: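 Read-out is yeast growth inhibition relative to vehicle; cells used were the rad50EPP+ strain.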

[4] = NCI Yeast Anticancer Drug Screen. Data for the mgt1 strain (AID 153); conditions: S. cerevisiae mgt1 mutant growth inhibition, hits give high values
How it was run: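 Measured: inhibition of mgt1 yeast growth by compound, normalized to vehicle-treated cultures.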

[5] = NCI Yeast Anticancer Drug Screen. Data for the rad50 strain (AID 155);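 also: 0% = growth of vehicle-only cultures of the same strain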; conditions: S. cerevisiae rad50 strain growth inhibition, hits give high values
How it was run: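 Genetically altered yeast (DNA repair pathway); compound treatment; growth inhibition vs vehicle ctrl.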

[6] = NCI Yeast Anticancer Drug Screen. Data for the mec2-1 strain (AID 157); conditions: S. cerevisiae mec2-1 strain, hits give high values
How it was run: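 Using mec2-1 yeast: add compound, measure growth, express inhibition versus vehicle-treated cultures.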

[7] = NCI Yeast Anticancer Drug Screen. Data for the rad14 strain (AID 159);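 also: 0% = growth of vehicle-treated control cultures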; conditions: S. cerevisiae rad14 strain growth inhibition, hits give high values
How it was run: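 Test compounds were applied to a repair-deficient yeast strain. Its growth was then compared with that of cultures given vehicle alone, and inhibition was expressed relative to those controls.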

[8] = NCI Yeast Anticancer Drug Screen. Data for the sgs1 mgt1 strain (AID 161);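 also: 0% = growth of cultures given vehicle only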; conditions: S. cerevisiae sgs1 mgt1 strain, hits give high values
How it was run: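 Yeast cells carrying a defined DNA-repair defect were exposed to test compounds. Growth inhibition was measured relative to vehicle-treated controls.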

[9] = NCI Yeast Anticancer Drug Screen. Data for the CLN2oe strain (AID 163);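 also: 0% = growth of vehicle-only control cultures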; conditions: S. cerevisiae CLN2oe strain, hits give high values
How it was run: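 Whole-cell yeast growth assay. A strain engineered for altered cell-cycle control received compound, and inhibition relative to vehicle-treated cultures was recorded.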

[10] = NCI Yeast Anticancer Drug Screen. Data for the cln2 rad14 strain (AID 165);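 also: 0% = growth equal to vehicle treated cultures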; conditions: S. cerevisiae cln2 rad14 strain, hits give high values
How it was run: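 Yeast strain cln2 rad14, bearing defects in cell cycle control and DNA repair, serves as the test system; values reflect growth inhibition compared with vehicle.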

[11] = NCI Yeast Anticancer Drug Screen. Data for the bub3 strain (AID 167); conditions: S. cerevisiae bub3 mutant strain, hits give high values
How it was run: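 Yeast carrying a defined mutation is treated with each compound, and growth is compared with that of vehicle-exposed cells to give inhibition.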

[12] = NCI Yeast Anticancer Drug Screen. Data for the wt2 strain (AID 169);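 also: 0% = growth of vehicle-treated yeast cultures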; conditions: S. cerevisiae wt2 strain growth inhibition, hits give high values
How it was run: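 Treated yeast vs. vehicle-treated yeast: growth inhibition determined.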

[13] = NCI Yeast Anticancer Drug Screen. Data for the mlh1 strain (AID 171);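 also: 0% = growth of vehicle-treated control cultures of the same strain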; conditions: S. cerevisiae mlh1 strain growth inhibition, hits give high values
How it was run: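 A yeast strain with a defined genetic lesion serves as the test organism. Cultures receive compound or vehicle, and growth is measured.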

[14] = NCI Yeast Anticancer Drug Screen. Data for the mlh1 rad18 strain (AID 175); conditions: S. cerevisiae mlh1 rad18 strain growth inhibition, hits give high values
How it was run: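 Steps: expose repair-defective yeast to compound; measure growth; express inhibition against vehicle-treated controls.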

[15] = NCI Yeast Anticancer Drug Screen. Data for the rad18 strain (AID 177); conditions: S. cerevisiae rad18 mutant growth inhibition, hits give high values
How it was run: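 Measured value is growth inhibition of a yeast strain bearing a DNA repair alteration, referenced to vehicle-treated cells.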

[16] = at 5.0 µM (retest, dose inferred, filed as 0.5)
[17] = at 50.0 µM (retest, dose inferred, filed as 5.0)

O=C(Cc1ccccc1)NNc1nc(NNC(=O)c2ccncc2)nc(Nc2ccc(Cl)cc2)n1
growth inhibition ([1]; at 1.2 µM): 16% | growth inhibition ([1]; at 3.7 µM): 6% | growth inhibition ([1]; at 11.0 µM): 16% | growth inhibition ([1]; at 33.0 µM): 14% | growth inhibition ([1]; at 100.0 µM): 17% | growth inhibition ([2]; at 1.2 µM): -52% | growth inhibition ([2]; at 3.7 µM): -3% | growth inhibition ([2]; at 11.0 µM): 0% | growth inhibition ([2]; at 33.0 µM): -1% | growth inhibition ([2]; at 100.0 µM): -1% | growth inhibition ([3]; at 1.2 µM): 1% | growth inhibition ([3]; at 3.7 µM): 8% | growth inhibition ([3]; at 11.0 µM): 6% | growth inhibition ([3]; at 33.0 µM): 3% | growth inhibition ([3]; at 100.0 µM): 4% | growth inhibition ([4]; at 1.2 µM): 1% | growth inhibition ([4]; at 3.7 µM): 3% | growth inhibition ([4]; at 11.0 µM): 5% | growth inhibition ([4]; at 33.0 µM): 3% | growth inhibition ([4]; at 100.0 µM): -1% | growth inhibition ([5]; at 1.2 µM): -1% | growth inhibition ([5]; at 3.7 µM): 0% | growth inhibition [5, 16]: 3% | growth inhibition ([5]; at 11.0 µM): 0% | growth inhibition ([5]; at 33.0 µM): -1% | growth inhibition [5, 17]: 38% | growth inhibition ([5]; at 50.0 µM): 39.2% | growth inhibition ([5]; at 100.0 µM): 1% | growth inhibition ([6]; at 1.2 µM): -3% | growth inhibition ([6]; at 3.7 µM): -5% | growth inhibition [6, 16]: 6% | growth inhibition ([6]; at 11.0 µM): -1% | growth inhibition ([6]; at 33.0 µM): 4% | growth inhibition [6, 17]: 22% | growth inhibition ([6]; at 50.0 µM): 48.2% | growth inhibition ([6]; at 100.0 µM): -3% | growth inhibition ([7]; at 1.2 µM): 0% | growth inhibition ([7]; at 3.7 µM): 4% | growth inhibition ([7]; at 11.0 µM): 3% | growth inhibition ([7]; at 33.0 µM): 0% | growth inhibition ([7]; at 100.0 µM): 2% | growth inhibition [8, 16]: 1% | growth inhibition [8, 17]: 12% | growth inhibition ([8]; at 50.0 µM): 55.3% | growth inhibition ([9]; at 1.2 µM): -14% | growth inhibition ([9]; at 3.7 µM): -9% | growth inhibition ([9]; at 11.0 µM): -13% | growth inhibition ([9]; at 33.0 µM): -20% | growth inhibition ([9]; at 100.0 µM): -24% | growth inhibition [10, 16]: -21% | growth inhibition [10, 17]: 45% | growth inhibition ([10]; at 50.0 µM): 10.1% | growth inhibition ([11]; at 1.2 µM): -3% | growth inhibition ([11]; at 3.7 µM): -5% | growth inhibition [11, 16]: -7% | growth inhibition ([11]; at 11.0 µM): -4% | growth inhibition ([11]; at 33.0 µM): -6% | growth inhibition [11, 17]: 98% (active) | growth inhibition ([11]; at 50.0 µM): 31.8% | growth inhibition ([11]; at 100.0 µM): -7% | growth inhibition ([12]; at 1.2 µM): -4% | growth inhibition ([12]; at 3.7 µM): 2% | growth inhibition ([12]; at 11.0 µM): 4% | growth inhibition ([12]; at 33.0 µM): -1% | growth inhibition ([12]; at 100.0 µM): -2% | growth inhibition ([13]; at 1.2 µM): -2% | growth inhibition ([13]; at 3.7 µM): -1% | growth inhibition ([13]; at 11.0 µM): 0% | growth inhibition ([13]; at 33.0 µM): -2% | growth inhibition ([13]; at 100.0 µM): -3% | growth inhibition [14, 16]: 13% | growth inhibition [14, 17]: 14% | growth inhibition ([14]; at 50.0 µM): 59.9% | growth inhibition ([15]; at 1.2 µM): 9% | growth inhibition ([15]; at 3.7 µM): 10% | growth inhibition ([15]; at 11.0 µM): 19% | growth inhibition ([15]; at 33.0 µM): 19% | growth inhibition ([15]; at 100.0 µM): 15%

CCCCCCNCCCNc1c2ccccc2nc2cccc([N+](=O)[O-])c12
growth inhibition ([1]; at 1.2 µM): 43% | growth inhibition ([1]; at 3.7 µM): 80% (active) | growth inhibition ([1]; at 11.0 µM): 92% (active) | growth inhibition ([1]; at 33.0 µM): 95% (active) | growth inhibition ([1]; at 100.0 µM): 95% (active) | growth inhibition ([2]; at 1.2 µM): -2% | growth inhibition ([2]; at 3.7 µM): 0% | growth inhibition ([2]; at 11.0 µM): 8% | growth inhibition ([2]; at 33.0 µM): 59% | growth inhibition ([2]; at 100.0 µM): 92% (active) | growth inhibition ([3]; at 1.2 µM): -1% | growth inhibition ([3]; at 3.7 µM): 5% | growth inhibition ([3]; at 11.0 µM): 26% | growth inhibition ([3]; at 33.0 µM): 67% | growth inhibition ([3]; at 100.0 µM): 94% (active) | growth inhibition ([4]; at 1.2 µM): -4% | growth inhibition ([4]; at 3.7 µM): -4% | growth inhibition ([4]; at 11.0 µM): 11% | growth inhibition ([4]; at 33.0 µM): 78% (active) | growth inhibition ([4]; at 100.0 µM): 94% (active) | growth inhibition ([5]; at 1.2 µM): 24% | growth inhibition ([5]; at 3.7 µM): 64% | growth inhibition [5, 16]: 69% | growth inhibition ([5]; at 11.0 µM): 90% (active) | growth inhibition ([5]; at 33.0 µM): 94% (active) | growth inhibition [5, 17]: 98% (active) | growth inhibition ([5]; at 50.0 µM): 83.3% (active) | growth inhibition ([5]; at 100.0 µM): 96% (active) | growth inhibition ([6]; at 1.2 µM): 4% | growth inhibition ([6]; at 3.7 µM): 40%
